# Laboratory results taken from the supplement of paper PMC12645437, “Orthogonal IMiD-Degron Pairs Induce Selective Protein Degradation in Cells” (ACS Chemical Biology, 2025).
# In all, about 8,300 sequences were measured (“log2 fold change of degron read counts, EGFP-low vs EGFP+ sorted cells (limma voom), compound-induced degradation”: median about -1.1, highest 2% from about 3.2 on). The list comes from a sample in which the highest values are over-represented; it also holds similar and randomly drawn sequences.
# T1: CRBN, Q96SW2
# T1 chain: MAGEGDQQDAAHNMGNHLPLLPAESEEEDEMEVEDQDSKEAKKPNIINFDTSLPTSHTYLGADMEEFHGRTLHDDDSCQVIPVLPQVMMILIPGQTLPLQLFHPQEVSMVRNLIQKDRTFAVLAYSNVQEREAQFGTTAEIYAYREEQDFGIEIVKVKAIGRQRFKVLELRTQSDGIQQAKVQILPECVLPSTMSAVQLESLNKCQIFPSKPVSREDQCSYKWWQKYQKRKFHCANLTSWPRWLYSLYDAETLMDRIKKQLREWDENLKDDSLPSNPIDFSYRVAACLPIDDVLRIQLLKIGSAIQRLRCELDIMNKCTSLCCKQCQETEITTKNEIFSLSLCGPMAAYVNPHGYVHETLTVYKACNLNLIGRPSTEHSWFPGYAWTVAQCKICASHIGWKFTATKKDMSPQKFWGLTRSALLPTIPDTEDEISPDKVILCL
# B1: 46F_47F_49D_50Q_52G_53A_54E_55F_67L_, Q9UKT9 (peptide)
# chain: FFCDQCGAEFTQKGNLLRHIKL
# B2: 46F_47A_49P_50V_52G_53A_54F_55F_67L_, Q9UKT9 (peptide)
# chain: FACPVCGAFFTQKGNLLRHIKL
# B3: 46F_47E_49P_50I_52G_53H_54E_55F_67L_, Q9UKT9 (peptide)
# chain: FECPICGHEFTQKGNLLRHIKL
# B4: 46F_47L_49E_50I_52G_53R_54R_55F_67L_, Q9UKT9 (peptide)
# chain: FLCEICGRRFTQKGNLLRHIKL
# B5: 46F_47L_49N_50V_52G_53A_54S_55F_67L_, Q9UKT9 (peptide)
# chain: FLCNVCGASFTQKGNLLRHIKL
# B6: 46F_47F_49P_50I_52G_53H_54E_55F_67L_, Q9UKT9 (peptide)
# chain: FFCPICGHEFTQKGNLLRHIKL
# B7: 46F_47M_49N_50V_52G_53A_54M_55F_67L_, Q9UKT9 (peptide)
# chain: FMCNVCGAMFTQKGNLLRHIKL
# B8: 46F_47T_49N_50V_52G_53A_54L_55F_67L_, Q9UKT9 (peptide)
# chain: FTCNVCGALFTQKGNLLRHIKL
# B9: 46F_47K_49D_50I_52G_53A_54G_55F_67L_, Q9UKT9 (peptide)
# chain: FKCDICGAGFTQKGNLLRHIKL
# B10: 46F_47L_49N_50I_52G_53A_54A_55F_67L_, Q9UKT9 (peptide)
# chain: FLCNICGAAFTQKGNLLRHIKL
# B11: 46F_47R_49P_50I_52G_53R_54M_55F_67L_, Q9UKT9 (peptide)
# chain: FRCPICGRMFTQKGNLLRHIKL
# B12: 46F_47H_49N_50Q_52G_53H_54N_55F_67L_, Q9UKT9 (peptide)
# chain: FHCNQCGHNFTQKGNLLRHIKL
# B13: 46F_47V_49N_50I_52G_53A_54Y_55F_67L_, Q9UKT9 (peptide)
# chain: FVCNICGAYFTQKGNLLRHIKL
# B14: 46F_47S_49E_50Q_52G_53A_54H_55F_67L_, Q9UKT9 (peptide)
# chain: FSCEQCGAHFTQKGNLLRHIKL
# B15: 46F_47I_49P_50V_52G_53A_54C_55F_67L_, Q9UKT9 (peptide)
# chain: FICPVCGACFTQKGNLLRHIKL
# B16: 46F_47T_49P_50V_52G_53A_54C_55F_67L_, Q9UKT9 (peptide)
# chain: FTCPVCGACFTQKGNLLRHIKL
# B17: 46F_47E_49P_50V_52G_53A_54C_55F_67L_, Q9UKT9 (peptide)
# chain: FECPVCGACFTQKGNLLRHIKL
# B18: 46F_47E_49D_50I_52G_53A_54H_55F_67L_, Q9UKT9 (peptide)
# chain: FECDICGAHFTQKGNLLRHIKL
# B19: 46F_47Y_49D_50I_52G_53A_54H_55F_67L_, Q9UKT9 (peptide)
# chain: FYCDICGAHFTQKGNLLRHIKL
# B20: 46F_47C_49D_50I_52G_53A_54H_55F_67L_, Q9UKT9 (peptide)
# chain: FCCDICGAHFTQKGNLLRHIKL
# B21: 46F_47W_49D_50I_52G_53A_54H_55F_67L_, Q9UKT9 (peptide)
# chain: FWCDICGAHFTQKGNLLRHIKL
# B22: 46F_47N_49D_50I_52G_53A_54H_55F_67L_, Q9UKT9 (peptide)
# chain: FNCDICGAHFTQKGNLLRHIKL
# B23: 46F_47Q_49D_50I_52G_53A_54H_55F_67L_, Q9UKT9 (peptide)
# chain: FQCDICGAHFTQKGNLLRHIKL
# B24: 46L_47C_49N_50Q_52G_53F_54R_55C_67L_, Q9UKT9 (peptide)
# chain: LCCNQCGFRCTQKGNLLRHIKL
# B25: 46F_47T_49E_50I_52G_53A_54F_55F_67L_, Q9UKT9 (peptide)
# chain: FTCEICGAFFTQKGNLLRHIKL
# B26: 46F_47D_49N_50I_52G_53A_54F_55F_67L_, Q9UKT9 (peptide)
# chain: FDCNICGAFFTQKGNLLRHIKL
# B27: 46L_47D_49E_50I_52G_53F_54E_55C_67L_, Q9UKT9 (peptide)
# chain: LDCEICGFECTQKGNLLRHIKL
# B28: 46F_47S_49P_50I_52G_53A_54K_55F_67L_, Q9UKT9 (peptide)
# chain: FSCPICGAKFTQKGNLLRHIKL
# B29: 46F_47A_49P_50I_52G_53A_54K_55F_67L_, Q9UKT9 (peptide)
# chain: FACPICGAKFTQKGNLLRHIKL
# B30: 46F_47V_49P_50I_52G_53A_54K_55F_67L_, Q9UKT9 (peptide)
# chain: FVCPICGAKFTQKGNLLRHIKL
# B31: 46F_47M_49P_50I_52G_53A_54K_55F_67L_, Q9UKT9 (peptide)
# chain: FMCPICGAKFTQKGNLLRHIKL
# B32: 46F_47N_49P_50I_52G_53A_54K_55F_67L_, Q9UKT9 (peptide)
# chain: FNCPICGAKFTQKGNLLRHIKL
# B33: 46F_47Q_49P_50I_52G_53A_54K_55F_67L_, Q9UKT9 (peptide)
# chain: FQCPICGAKFTQKGNLLRHIKL
# B34: 46F_47M_49N_50I_52G_53A_54K_55F_67L_, Q9UKT9 (peptide)
# chain: FMCNICGAKFTQKGNLLRHIKL
# B35: 46F_47Q_49N_50I_52G_53A_54K_55F_67L_, Q9UKT9 (peptide)
# chain: FQCNICGAKFTQKGNLLRHIKL
# B36: 46F_47Y_49N_50I_52G_53A_54K_55F_67L_, Q9UKT9 (peptide)
# chain: FYCNICGAKFTQKGNLLRHIKL
# B37: 46F_47T_49P_50I_52G_53A_54K_55F_67L_, Q9UKT9 (peptide)
# chain: FTCPICGAKFTQKGNLLRHIKL
# B38: 46F_47C_49P_50I_52G_53A_54K_55F_67L_, Q9UKT9 (peptide)
# chain: FCCPICGAKFTQKGNLLRHIKL
# B39: 46F_47G_49P_50I_52G_53A_54K_55F_67L_, Q9UKT9 (peptide)
# chain: FGCPICGAKFTQKGNLLRHIKL
# Target: T1, CRBN, Q96SW2
# Test: log2 fold change of degron read counts, EGFP-low vs EGFP+ sorted cells (limma voom), compound-induced degradation; higher = more compound-induced degradation of the degron-EGFP fusion; degrons are variants of IKZF1/3 zinc finger 2; compound dose not given here
# Conditions: Jurkat, 18 h
# [1] = compound: compound 19 (5-tert-butyl-thalidomide)
# [2] = compound: compound 22 (5-morpholino-thalidomide)
# [3] = compound: compound 33 (diphenyl IMiD analogue)
# 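Also: pooled lentiviral library of zinc finger degron-EGFP fusions in mCherry-positive Jurkat cells, FACS-sorted after compound exposure, with degron abundance counted by next-generation sequencing.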
Sequence,log2 fold change of degron read counts [1],log2 fold change of degron read counts [2],log2 fold change of degron read counts [3],log2 fold change of degron read counts (compound: thalidomide)
B1,-0.653,-1.5,-2.48,-2.75
B2,1.92,-0.0365,0.632,-0.719
B3,-3.46,-3.29,-1.58,-1.82
B4,-1.65,-2.28,-1.89,-0.0712
B5,-1.47,-1.87,-0.611,-0.827
B6,-1.46,-1.37,-1.31,-1.41
B7,-2.09,-2.13,0.122,-1.26
B8,-2.25,-1.98,-0.325,-1.1
B9,0.734,-1.83,-2.3,-1.43
B10,-0.363,-1.33,0.248,0.231
B11,-1.98,-1.28,-0.201,0.319
B12,-2.43,-3.18,-2.46,-2.52
B13,-0.917,-0.227,1.05,1.24
B14,-1.34,-2.19,-1.26,-1.95
B15,-0.981,2.06,2.04,2.16
B16,0.948,2.51,2.73,3.33
B17,0.122,-0.609,2.52,2.75
B18,-1.93,-3.04,-0.896,-0.791
B19,2.51,3.38,0.931,-1.03
B20,0.131,-0.464,-0.191,-0.916

Sequence,log2 fold change of degron read counts [1],log2 fold change of degron read counts [2],log2 fold change of degron read counts [3],log2 fold change of degron read counts (compound: thalidomide)
B21,2.34,3.41,0.744,-0.669
B22,0.871,-0.896,-1.51,-1.76
B23,-1.42,-0.152,-0.605,1.82
B24,-1.39,-1.65,-1.27,-1.01
B25,-0.327,0.0883,0.985,1.57
B26,-1.62,-1.63,-0.882,-0.692
B27,-1.93,-2.68,-2.74,-1.97
B28,2.33,1.67,-0.456,1.28
B29,3.43,1.44,-1.12,0.992
B30,-0.253,1.93,-0.152,2.45
B31,-0.0561,0.0581,0.821,0.888
B32,2.07,0.6,-1.08,0.72
B33,0.535,3,0.562,3.44
B34,-1.58,-1.36,-0.574,-0.374
B35,-1.16,1.71,-0.442,3.26
B36,1.97,2.19,-0.298,-0.655
B37,0.0311,2.04,-0.046,2.35
B38,2.65,2.05,0.122,2.09
B39,3.59,1.76,-0.616,1.31
